# Only a selection was taken, and the strongest signals are over-represented in it overall.
# B1: SBD (Rhizopus oryzae), P07683 (protein)
# chain: ASIPSSASVQLDSYNYDGSTFSGKIYVKNIAYSKKVTVVYADGSDNWNNNGNIIAASFSGPISGSNYEYWTFSASVKGIKEFYIKYEVSGKTYYDNNNSANYQVS
# B2: CV-2L (Chromobacterium violaceum), Q7NX84 (protein)
# chain: MAQQGVFTLPARINFGVTVLVNSAATQHVEIFVDNEPRAAFSGVGTGDNNLGTKVINSGSGNVRVQITANGRQSDLVSSQLVLANKLNLAVVGSEDGTDMDYNDSIVILNWPLG
# Legend:
# Assay in all cases: glycan array binding signal (z-score within array); higher = stronger binding
# Conditions in all cases: glycan notation: IUPAC condensed, linker removed
# [1] = target: Fuc(a1-2)Gal(b1-3)GalNAc
# Outline: (§1)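 Arrays were curated from the Consortium for Functional Glycomics database, 3228 in total, and kept only where the protein sequence was available. Binding is expressed as a within-array Z-score. This score was averaged across arrays of the same protein sequence at different concentrations or buffers and across linkers, and negative values can be read as non-binding.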
# [2] = target: Fuc(a1-2)Gal(b1-3)GalNAc(b1-3)Gal
# Outline: as §1
# [3] = target: Fuc(a1-2)Gal(b1-3)GlcNAc(b1-3)Gal(b1-4)Glc
# Outline: as §1
# [4] = target: Fuc(a1-2)Gal(b1-4)Glc
# Outline: as §1
# [5] = target: Fuc(a1-2)[GalNAc(a1-3)]Gal(b1-4)Glc
# Outline: as §1
# [6] = target: Fuc(a1-3)GlcNAc
# Outline: as §1
# [7] = target: Fuc(a1-3)[Gal3S(b1-4)]Glc6S
# Outline: as §1
# [8] = target: Gal(a1-3)Gal
# Outline: as §1
# [9] = target: Gal(a1-4)Gal(b1-4)GlcNAc(b1-2)Man(a1-3)[Gal(a1-4)Gal(b1-4)GlcNAc(b1-2)Man(a1-6)]Man(b1-4)GlcNAc(b1-4)GlcNAc
# Outline: as §1
# [10] = target: Gal(a1-4)Gal(b1-4)GlcNAc(b1-3)Gal(b1-4)Glc
# Outline: as §1
# [11] = target: Gal(b1-3)GlcNAc
# Outline: as §1
# [12] = target: Gal(b1-3)GlcNAc(b1-3)Gal(b1-4)Glc
# Outline: as §1
# [13] = target: Gal(b1-3)[Fuc(a1-4)]GlcNAc
# Outline: as §1
# [14] = target: Gal(b1-3)[Fuc(a1-4)]GlcNAc(b1-3)Gal(b1-4)[Fuc(a1-3)]GlcNAc
# Outline: as §1
# [15] = target: Gal(b1-3)[Neu5Ac(b2-6)]GalNAc
# Outline: as §1
# [16] = target: Gal(b1-4)GlcNAc(b1-2)Man(a1-6)[GlcNAc(b1-2)Man(a1-3)]Man(b1-4)GlcNAc(b1-4)GlcNAc
# Outline: as §1
# [17] = target: Gal(b1-4)GlcNAc(b1-6)Gal(b1-4)GlcNAc
# Outline: as §1
# [18] = target: Gal(b1-4)GlcNAc(b1-6)GalNAc
# Outline: as §1
# [19] = target: Gal3S(b1-4)Glc
# Outline: as §1
# [20] = target: Gal3S6S(b1-4)GlcNAc6S
# Outline: as §1
# [21] = target: Gal6S(b1-4)Glc
# Outline: as §1
# [22] = target: GalNAc(b1-3)Gal(a1-4)Gal(b1-4)GlcNAc
# Outline: as §1
# [23] = target: Glc(a1-6)Glc(a1-6)Glc
# Outline: as §1
# [24] = target: Glc(b1-4)Glc
# Outline: as §1
# [25] = target: GlcNAc(b1-3)[GlcNAc(b1-4)][GlcNAc(b1-6)]GlcNAc
# Outline: as §1
# [26] = target: Kdn(a2-3)Gal(b1-3)GalNAc
# Outline: as §1
# [27] = target: Man(a1-2)Man(a1-2)Man(a1-3)Man
# Outline: as §1
# [28] = target: Man(a1-3)[Man(a1-6)]Man(a1-6)[Man(a1-3)]Man(b1-4)GlcNAc(b1-4)GlcNAc
# Outline: as §1
# [29] = target: Neu5Ac(a2-3)Gal(b1-3)GlcNAc(b1-3)GalNAc
# Outline: as §1
# [30] = target: Neu5Ac(a2-3)Gal(b1-4)GlcNAc(b1-3)Gal(b1-4)GlcNAc(b1-3)Gal(b1-4)GlcNAc
# Outline: as §1
# [31] = target: Fuc(a1-2)Gal(b1-4)Glc6S
# Outline: as §1
# [32] = target: Fuc(a1-2)Gal(b1-4)GlcNAc
# Outline: as §1
# [33] = target: Fuc(a1-2)Gal(b1-4)GlcNAc(b1-2)Man(a1-3)[Fuc(a1-2)Gal(b1-4)GlcNAc(b1-2)Man(a1-6)]Man(b1-4)GlcNAc(b1-4)GlcNAc
# Outline: as §1
# [34] = target: Fuc(a1-2)Gal(b1-4)GlcNAc(b1-3)Gal(b1-4)GlcNAc
# Outline: as §1
# [35] = target: Fuc(a1-2)Gal(b1-4)GlcNAc(b1-3)Gal(b1-4)GlcNAc(b1-3)Gal(b1-4)GlcNAc
# Outline: as §1
# [36] = target: Fuc(a1-2)Gal(b1-4)GlcNAc(b1-3)[Fuc(a1-2)Gal(b1-4)GlcNAc(b1-6)]GalNAc
# Outline: as §1
# [37] = target: Fuc(a1-2)Gal(b1-4)GlcNAc6S
# Outline: as §1
# [38] = target: Fuc(a1-2)Gal(b1-4)[Fuc(a1-3)]GlcNAc
# Outline: as §1
# [39] = target: Fuc(a1-2)Gal6S(b1-4)Glc6S
# Outline: as §1
# [40] = target: Fuc(a1-2)[Gal(a1-3)]Gal(b1-3)GlcNAc(b1-2)Man(a1-3)[Fuc(a1-2)[Gal(a1-3)]Gal(b1-3)GlcNAc(b1-2)Man(a1-6)]Man(b1-4)GlcNAc(b1-4)GlcNAc
# Outline: as §1
# [41] = target: Fuc(a1-2)[Gal(a1-3)]Gal(b1-4)GlcNAc(b1-2)Man(a1-3)[Fuc(a1-2)[Gal(a1-3)]Gal(b1-4)GlcNAc(b1-2)Man(a1-6)]Man(b1-4)GlcNAc(b1-4)[Fuc(a1-6)]GlcNAc
# Outline: as §1
# [42] = target: Fuc(a1-2)[Gal(a1-3)]Gal(b1-4)[Fuc(a1-3)]Glc
# Outline: as §1
# [43] = target: Fuc(a1-2)[Gal(a1-3)]Gal(b1-4)[Fuc(a1-3)]GlcNAc(b1-3)GalNAc
# Outline: as §1
# [44] = target: Fuc(a1-2)[GalNAc(a1-3)]Gal
# Outline: as §1
# [45] = target: Fuc(a1-3)[Gal(b1-4)]GlcNAc(b1-4)Gal(b1-4)[Fuc(a1-3)]GlcNAc(b1-4)Gal(b1-4)[Fuc(a1-3)]GlcNAc
# Outline: as §1
# [46] = target: Gal(a1-3)Gal(b1-4)GlcNAc(b1-3)GalNAc
# Outline: as §1
# [47] = target: Gal(a1-3)Gal(b1-4)[Fuc(a1-3)]GlcNAc(b1-2)Man(a1-3)[Gal(a1-3)Gal(b1-4)[Fuc(a1-3)]GlcNAc(b1-2)Man(a1-6)]Man(b1-4)GlcNAc(b1-4)GlcNAc
# Outline: as §1
# [48] = target: Gal(a1-6)Glc
# Outline: as §1
# [49] = target: Gal(b1-3)GalNAc
# Outline: as §1
# [50] = target: Gal(b1-4)GlcNAc(b1-2)Man(a1-3)[Gal(b1-4)GlcNAc(b1-2)Man(a1-6)]Man(b1-4)GlcNAc(b1-4)[Fuc(a1-6)]GlcNAc
# Outline: as §1
# [51] = target: Gal(b1-4)GlcNAc(b1-2)[Gal(b1-4)GlcNAc(b1-4)]Man(a1-3)[GlcNAc(b1-4)][Gal(b1-4)GlcNAc(b1-2)[Gal(b1-4)GlcNAc(b1-6)]Man(a1-6)]Man(b1-4)GlcNAc(b1-4)GlcNAc
# Outline: as §1
# [52] = target: Gal(b1-4)GlcNAc(b1-2)[Gal(b1-4)GlcNAc(b1-6)]Man(a1-6)[Gal(b1-4)GlcNAc(b1-2)Man(a1-3)]Man(b1-4)GlcNAc(b1-4)GlcNAc
# Outline: as §1
# [53] = target: Gal(b1-4)GlcNAc(b1-2)[Gal(b1-4)GlcNAc(b1-6)]Man(a1-6)[GlcNAc(b1-4)][Gal(b1-4)GlcNAc(b1-2)Man(a1-3)]Man(b1-4)GlcNAc(b1-4)GlcNAc
# Outline: as §1
# [54] = target: Gal(b1-4)GlcNAc(b1-3)Gal(b1-3)GlcNAc
# Outline: as §1
# [55] = target: Gal(b1-4)GlcNAc(b1-3)GalNAc
# Outline: as §1
# [56] = target: Gal4S(b1-4)GlcNAc
# Outline: as §1
# [57] = target: GalNAc(a1-3)GalNAc(b1-3)Gal(a1-4)Gal(b1-4)GlcNAc
# Outline: as §1
# [58] = target: GalNAc(b1-3)Gal(a1-6)Gal(b1-4)Glc
# Outline: as §1
# [59] = target: GlcNAc(a1-6)Gal(b1-4)GlcNAc
# Outline: as §1
# [60] = target: Kdn(a2-3)Gal(b1-4)GlcNAc
# Outline: as §1
# [61] = target: Neu5Ac(a2-3)Gal(b1-4)[Fuc(a1-3)]GlcNAc(b1-3)Gal
# Outline: as §1
# [62] = target: Neu5Ac(a2-3)Gal(b1-4)[Fuc(a1-3)]GlcNAc(b1-3)Gal(b1-4)GlcNAc
# Outline: as §1
# [63] = target: Neu5Ac(a2-6)Gal(b1-4)GlcNAc(b1-2)Man(a1-3)[Neu5Ac(a2-6)Gal(b1-4)GlcNAc(b1-2)Man(a1-6)]Man(b1-4)GlcNAc(b1-4)GlcNAc
# Outline: as §1
# [64] = target: Neu5Gc(a2-6)Gal(b1-4)GlcNAc
# Outline: as §1
binder,measurement,setting,value
B1,glycan array binding signal (z-score),[1],0.019
same,glycan array binding signal (z-score),[2],2.93
same,glycan array binding signal (z-score),[3],2.1
same,glycan array binding signal (z-score),[4],-0.623
same,glycan array binding signal (z-score),[5],-0.2
same,glycan array binding signal (z-score),[6],0.165
same,glycan array binding signal (z-score),[7],0.589
same,glycan array binding signal (z-score),[8],-0.697
same,glycan array binding signal (z-score),[9],2.59
same,glycan array binding signal (z-score),[10],0.2
same,glycan array binding signal (z-score),[11],0.042
same,glycan array binding signal (z-score),[12],2.02
same,glycan array binding signal (z-score),[13],-0.029
same,glycan array binding signal (z-score),[14],0.121
same,glycan array binding signal (z-score),[15],-0.657
same,glycan array binding signal (z-score),[16],-0.081
same,glycan array binding signal (z-score),[17],0.47
same,glycan array binding signal (z-score),[18],-0.13
same,glycan array binding signal (z-score),[19],0.207
same,glycan array binding signal (z-score),[20],0.19
same,glycan array binding signal (z-score),[21],-0.476
same,glycan array binding signal (z-score),[22],-0.155
same,glycan array binding signal (z-score),[23],-0.213
same,glycan array binding signal (z-score),[24],-0.436
same,glycan array binding signal (z-score),[25],-0.005
same,glycan array binding signal (z-score),[26],0.62
same,glycan array binding signal (z-score),[27],5.61
same,glycan array binding signal (z-score),[28],-0.313
same,glycan array binding signal (z-score),[29],2
same,glycan array binding signal (z-score),[30],-0.668
B2,glycan array binding signal (z-score),[1],0.156
same,glycan array binding signal (z-score),[31],4.43
same,glycan array binding signal (z-score),[32],5.39
same,glycan array binding signal (z-score),[33],5.17
same,glycan array binding signal (z-score),[34],5.68
same,glycan array binding signal (z-score),[35],5.57
same,glycan array binding signal (z-score),[36],5.71
same,glycan array binding signal (z-score),[37],5.42
same,glycan array binding signal (z-score),[38],0.928
same,glycan array binding signal (z-score),[39],4.37
same,glycan array binding signal (z-score),[40],-0.292
same,glycan array binding signal (z-score),[41],-0.257
same,glycan array binding signal (z-score),[42],-0.019
same,glycan array binding signal (z-score),[43],-0.294
same,glycan array binding signal (z-score),[44],-0.2
same,glycan array binding signal (z-score),[6],1.49
same,glycan array binding signal (z-score),[45],-0.252
same,glycan array binding signal (z-score),[46],-0.341
same,glycan array binding signal (z-score),[47],-0.319
same,glycan array binding signal (z-score),[48],-0.347
same,glycan array binding signal (z-score),[49],-0.341
same,glycan array binding signal (z-score),[12],-0.304
same,glycan array binding signal (z-score),[14],0.831
same,glycan array binding signal (z-score),[50],-0.275
same,glycan array binding signal (z-score),[51],-0.334
same,glycan array binding signal (z-score),[52],-0.307
same,glycan array binding signal (z-score),[53],-0.316
same,glycan array binding signal (z-score),[54],-0.343
same,glycan array binding signal (z-score),[55],-0.342
same,glycan array binding signal (z-score),[56],-0.355
same,glycan array binding signal (z-score),[57],-0.306
same,glycan array binding signal (z-score),[58],-0.338
same,glycan array binding signal (z-score),[59],-0.342
same,glycan array binding signal (z-score),[60],-0.31
same,glycan array binding signal (z-score),[61],-0.337
same,glycan array binding signal (z-score),[62],-0.308
same,glycan array binding signal (z-score),[63],-0.336
same,glycan array binding signal (z-score),[64],-0.326

# — the supplement of paper PMC8728848
